# Screens as filed in PubChem BioAssay.
# CYP2C9 inhib = blocks human cytochrome P450 2C9 | 96,000 tested, 20% active | P11712 | CYP2C9 Supersomes, luciferin-H conversion, luminescence | AID 777 | inhibition, % at 5 µM;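 active means blocking of liver enzyme CYP2C9 beyond about 50% at 5 µM, limit read from the data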
# PostGolgi ctrl = inhibits growth of the yeast control strain. efflux-deficient yeast background strain, growth absorbance A615, 16 h. inhibition, % at 10 µM. 98,000 tested, 5% active. AID 738
# CYP2C19 inhib = human CYP2C19 inhibition; CYP2C19 Supersomes, luciferin-H EGE luminescence, 30 min; inhibition, % at 5 µM; AID 778; 96,000 tested, 21% active;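 active means CYP2C19 inhibition above a set limit at 5 µM in the primary screen, cut at about 50% in these data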;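 further: plate controls were negative control wells for no effect and 2.5 mM tranylcypromine positive control for full effect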
# Target sequence (P33261 whole entry, looked up): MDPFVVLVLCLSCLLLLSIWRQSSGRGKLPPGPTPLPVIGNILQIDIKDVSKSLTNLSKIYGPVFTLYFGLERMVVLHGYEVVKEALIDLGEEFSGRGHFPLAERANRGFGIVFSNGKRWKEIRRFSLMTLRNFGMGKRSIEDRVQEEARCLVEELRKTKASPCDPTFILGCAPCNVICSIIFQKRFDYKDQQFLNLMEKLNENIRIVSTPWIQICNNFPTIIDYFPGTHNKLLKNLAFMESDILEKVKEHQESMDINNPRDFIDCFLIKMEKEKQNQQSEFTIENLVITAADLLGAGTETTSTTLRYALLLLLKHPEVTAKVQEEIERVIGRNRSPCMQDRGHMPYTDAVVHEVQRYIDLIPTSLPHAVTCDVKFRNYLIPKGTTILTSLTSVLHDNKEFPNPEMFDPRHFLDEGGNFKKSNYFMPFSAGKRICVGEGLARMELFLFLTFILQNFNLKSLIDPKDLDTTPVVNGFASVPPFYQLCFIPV
# CYP2C9 act = activators of human CYP2C9; P11712; recombinant CYP2C9, luciferin-H conversion, luminescence; hits give high values; factor 1 = untreated enzyme, 0 = blocked; activation factor at 5 µM; 96,000 tested, 1.4% active; AID 1024;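 active means activation factor of 2 or more for CYP2C9 at a 5 µM dose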;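 further: 0 = sulfaphenazole-blocked wells and 1 = vehicle-only wells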
# PostGolgi yeast = growth inhibition of a yeast mutant, post-Golgi transport screen; post-Golgi transport phenotypic cell assay; inhibition, % at 10 µM; 98,000 tested, 0.9% active; AID 739;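 further: yeast cells grown in 1536-well plates; yeast grown about 18 h at 30C before absorbance read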
# CYP2C19 act = increases human CYP2C19 enzyme activity. activation factor at 5 µM. 96,000 tested, under 10 active. P33261. recombinant CYP2C19, luciferin-H EGE luminescence; hits give high values; 0 = fully inhibited enzyme, 1 = untreated enzyme;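 active means activation factor of at least 2 at 5 µM in the primary screen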;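 further: 0 = wells with 2.5 mM tranylcypromine and 1 = vehicle-only wells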
# Numbers without * were called inactive; . = no result given. Shown are actives, neighbours in structure and some others; about 32% of the full set was active somewhere. Unless noted, no stated cut-off is given here; in the data, active means inhibition above about 30%; inactive means the rest.
SMILES,CYP2C9 inhib,PostGolgi ctrl,CYP2C19 inhib,CYP2C9 act,PostGolgi yeast,CYP2C19 act
CCC(C(=O)Nc1ccccc1C(=O)N1CCOCC1)N1C(=O)c2ccccc2C1=O (centres undefined),17.5,6.6,14.1,0.8,-4.2,0.9
CSCCC(C(=O)OCC(=O)c1ccc(C)c(C)c1)N1C(=O)c2cc(Cl)c(Cl)cc2C1=O (centres undefined),43.7,-4.9,4.4,0.6,-3.9,1
Cn1c(=O)n(CC(=O)NC2CCCCC2)c(=O)c2ccccc21,21.1,9.5,15.7,0.8,-2.7,0.8
CCCOc1ccccc1Cn1c(=O)oc2ccc(C)cc21,84.5*,21.9,96.1*,0.2,-0.9,0
CCC(CC)C(=O)N(CCc1ccc(OC)cc1)Cc1nc2ccccc2c(=O)[nH]1,44.1,2.8,32.0,0.6,-1.6,0.7
CCN1CCN(S(=O)(=O)c2ccc(OC)c(Br)c2)CC1,-159.1,7.1,72.2*,2.6*,-0.5,0.3
O=C(Cn1c(CSc2ccccc2)nc2ccccc21)Nc1ccccc1,73.5*,-0.9,51.4*,0.3,0.0,0.5
CCC(=O)OCCCCCCOc1ccc(C(=O)O)cc1,-11.5,8.5,62.6*,1.1,-37.1,0.4
C=CCOc1ccc(C2c3c(oc4ccccc4c3=O)C(=O)N2CCCN2CCOCC2)cc1 (centres undefined),54.7*,0.3,35.9,0.5,3.0,0.6
Cc1ccccc1OCCn1cc(/C(N)=N/O)c2ccccc21,22.6,3.2,67.4*,0.8,-3.1,0.3
N/C(COc1ccccc1)=N\NS(=O)(=O)c1ccccc1,-19.0,0.8,21.3,1.2,6.4,0.8
COc1cccc(C2/C(=C(\O)c3ccc4c(c3)OCO4)C(=O)C(=O)N2CCN(C)C)c1OC (centres undefined),8.5,4.6,20.4,0.9,4.0,0.8
Cc1nc2c(C(=O)N3CCN(c4ccccn4)CC3)cnn2c(C)c1Cc1cccc(Cl)c1,73.9*,26.8,98.2*,0.3,7.2,0
O=C(O)CSCC(=O)Nc1ccc(S(=O)(=O)N2CCCCC2)cc1,16.0,0.9,1.9,0.8,-1.6,1
CCOC(=O)N1CCN(C(=O)C2CCCN(S(=O)(=O)c3cccnc3)C2)CC1 (centres undefined),-2.1,4.1,-5.4,1,0.8,1.1
CCCNC(=S)N1CCC(c2nc3cc(C)c(C)cc3[nH]2)CC1,15.6,3.1,23.4,0.8,6.6,0.8
CCOC(=O)CSc1n[nH]c(-c2ccco2)n1,-1.5,4.4,-1.8,1,-3.0,1
CCOc1ccccc1NC(=S)N1CCC(NC(=O)NC23CC4CC(CC(C4)C2)C3)CC1,-1.1,13.9,23.7,1,-1.4,0.8
COc1cccc(N2CC(O)Cn3c2nc2c3c(=O)n(CCCc3ccccc3)c(=O)n2C)c1 (centres undefined),25.4,-4.5,14.4,0.7,16.2,0.9
COc1ccc(/C=N/NC(N)=S)cc1OC(=O)c1cccc2ccccc12,58.0*,65.0*,29.2,0.4,-17.1,0.7
Cc1cc(NC(=O)CSc2n[nH]c(-c3cccs3)n2)no1,45.7,-1.0,33.0,0.5,0.8,0.7
CCOC(=O)c1c(NC(=O)CSc2nnc(CNc3ccc(F)cc3)o2)sc(C(C)=O)c1C,94.5*,12.1,89.2*,0.1,-8.8,0.1
CCN(CC)C(=O)CSC1=Nc2ccccc2C2=NC(Cc3c[nH]c4ccccc34)C(=O)N12 (centres undefined),49.6,34.4*,24.5,0.5,-7.6,0.8
COc1ccccc1N1CCN(C(=O)c2c(-c3ccccc3Cl)noc2C)CC1,65.1*,-0.1,93.9*,0.3,-6.0,0.1
CCc1ccc(NS(=O)(=O)c2ccc3[nH]cc(C(=O)NCC4CCCO4)c(=O)c3c2)cc1 (centres undefined),.,12.1,.,.,-11.9,.
SMILES,CYP2C9 inhib,PostGolgi ctrl,CYP2C19 inhib,CYP2C9 act,PostGolgi yeast,CYP2C19 act
Cc1ccc(Nc2nc(N)nc(CN3CCN(C)CC3)n2)cc1C,-11.3,7.1,-17.2,1.1,0.3,1.2
CCOC(=O)c1cn(CC(=O)Nc2cccc(Cl)c2C)nn1,31.5,-0.4,13.3,0.7,-25.2,0.9
CCn1c(SCC(=O)N2CCN(c3ccccc3)CC2)nc2c(c1=O)SC(C)C2 (centres undefined),.,7.8,.,.,4.3,.
CCOCCn1c(CCCO)nc2ccccc21,-6.7,7.3,0.2,1.1,17.7,1
COc1cc(CNc2cc(C)ccc2C)cc(OC)c1OC,82.4*,-0.1,98.1*,0.2,10.0,0
Cc1ccc(C)c(N2CCN(C(=O)C3CCN(S(=O)(=O)c4cccc5nsnc45)CC3)CC2)c1,49.0,17.6,40.2,0.5,3.3,0.6
CCCc1cc(=O)[nH]c(/N=C(\N)Nc2ccccc2)n1,9.0,5.8,-0.1,0.9,-1.6,1
O=C(c1ccc(C#Cc2ccccc2)o1)N1CCN(c2ccccn2)CC1,55.9*,41.5*,15.4,0.4,-1.1,0.8
Cc1ccc(CNc2ccc3c(c2)ncn3C)cc1,0.6,18.7,62.1*,1,4.7,0.4
O=C1C2CC=CCC2C(=O)N1c1n[nH]c(Cc2ccccc2)n1 (centres undefined),-6.4,15.5,-2.1,1.1,0.3,1
COc1ccc(S(=O)(=O)N2CCC(C(=O)NCCc3ccccc3)CC2)cc1OC,-36.1,12.0,6.3,1.4,-0.6,0.9
CC(SCC(=O)Nc1ccc(S(=O)(=O)N2CCCCC2)cc1)C(=O)O (centres undefined),56.3*,-1.5,6.6,0.4,-1.1,0.9
CCC(C)OC(=O)c1[nH]c2c(c1C)C(=O)CC(c1ccc(N(C)C)cc1)C2 (centres undefined),53.4*,8.3,67.9*,0.5,24.6,0.3
CCOC(=O)c1c(NC(=O)CSc2n[nH]c(N)n2)sc(CC)c1C,75.5*,-5.5,49.5,0.2,3.7,0.5
CCOC(=O)C1=C(C)NC2=C(C(=O)CCC2)C1c1coc2ccccc2c1=O (centres undefined),68.5*,25.6,64.6*,0.3,18.2,0.4
N#Cc1c(-c2ccco2)cc(C2CC2)nc1N,-34.3,12.3,62.7*,1.3,4.5,0.4
O=C(CSc1nnc(-c2ccncc2)n1-c1ccc(Cl)cc1)NCc1cccs1,76.8*,2.2,96.0*,0.2,-8.1,0
Cn1c(=O)c2c(nc(Br)n2Cc2c(F)cccc2Cl)n(C)c1=O,3.2,.,19.9,1,.,0.8
O=C(c1cccs1)N1CCN=C1SCc1cccnc1,25.1,31.5*,55.4*,0.7,6.0,0.4
